The text below walks through data of PubChem BioAssay.

Results filed as inconclusive are left out. Some of the results follow. Active and inactive are the calls of the source.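 Rule for the calls, unless noted: active = GFP response below 50% of the DMSO control; inconclusive = fewer than 70 events counted for a yeast strain; inactive = the rest.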

A word on the inhibition: it is the relative decrease from the control value, in per cent.

Test [1] can be described thus: disruption of biotin probe capture by avidin, counter-screen for RGS protein interaction modulators, biochemical, flow cytometry, bead-based (AID 1783;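 active = inhibition above 50%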;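 note: median green fluorescence of gated singlet beads compared with DMSO control wells; 0% = DMSO wells and 100% = complete loss of bead fluorescence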). The note with it: streptavidin beads, fluorescein-biotin binding; at 10 µM, stronger effect = higher value. (In general: A counterscreen serves to expose hits that act by an unwanted route or on another target.)
Test [2] has as its target Guanine nucleotide-binding protein G(o) subunit alpha (Homo sapiens) (UniProt P09471). As to the kind of experiment: RGS8-Galphao binding modulators, confirmation, biochemical, multiplexed bead flow cytometry, single concentration (AID 1836; in the data active = binding response below about 72% or above about 130%; inactive = in between;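 note: Galphao activated as GDP AlF4 complex before binding bead RGS8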). The note with it: bead-based flow cytometry RGS8-Galphao binding, fluorescence; at 10 µM; actives lie on both sides. (A flow cytometer gives signals particle by particle.)

The target is the same in test [3]. As to the kind of experiment: RGS7-Galphao binding modulators, confirmation, biochemical, multiplexed bead flow cytometry, single concentration (AID 1837; in the data active = response below about 75% or above about 130%; inactive = in between;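 note: fluorescent Galphao activated with GDP and aluminum fluoride binding bead-coupled RGS7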). To be noted: bead-based flow cytometry RGS7-Galphao binding; at 10 µM; actives lie on both sides.
For test [4], the target named is Regulator of G-protein signaling 16 (Homo sapiens) + Guanine nucleotide-binding protein G(o) subunit alpha (Homo sapiens) (UniProt O15492+P09471). As to the kind of experiment: modulators of RGS16-Galphao protein binding, confirmation, biochemical, single concentration, multiplexed bead flow cytometry (AID 1838; in the data active = response below about 74% or above about 130%; inactive = in between;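 note: Galphao activated as the GDP aluminium fluoride complex binding bead-coupled RGS16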). To be noted: bead-based flow cytometry, at 10 µM, actives lie on both sides.

The target in test [5] is Guanine nucleotide-binding protein G(o) subunit alpha (Homo sapiens) (UniProt P09471). As to the kind of experiment: modulators of RGS4-Galphao protein binding, confirmation, biochemical, single concentration, multiplexed bead flow cytometry (AID 1840; in the data active = binding response below about 74% or above about 130%; inactive = in between). The note with it: at 10 µM, actives lie on both sides.
Test [6] has as its target Guanine nucleotide-binding protein G(o) subunit alpha (Homo sapiens) + Regulator of G-protein signaling 19 (Homo sapiens) (UniProt P09471+P49795). As to the kind of experiment: regulators of RGS19-Galphao binding, confirmation, biochemical, single point, multiplexed bead flow cytometry (AID 1841; in the data active = response below about 50% or above about 160%; inactive = in between;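 note: 100% = no compound control and 0% = blank background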). The note with it: bead-based flow cytometry RGS19-Galphao binding; at 10 µM; actives lie on both sides.

The nature of test [7]: yeast TOR pathway RPL19A-GFP modulators, primary screen, cell-based, S. cerevisiae, multiplex flow cytometry (AID 1862; in the data active = percent of DMSO control GFP below about 86%;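 note: lower values mimic rapamycin by blocking the RPL19A rise seen in DMSO cells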). The note with it: S. cerevisiae RPL19A-GFP strain, flow cytometry fluorescence, 3 h; at 10 µM; stronger effect = lower value.
The nature of test [8]: modulators of MEP2-GFP levels in yeast, primary screen, S. cerevisiae, multiplex flow cytometry (AID 1867;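 active = GFP response, as percent of the DMSO control, above the screen-wide mean plus 3 SD, about 139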;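 note: median GFP channel fluorescence of barcode-gated MEP2-GFP cells measured by flow cytometry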). The note with it: S. cerevisiae MEP2-GFP strain, 3 h, at 10 µM, stronger effect = higher value, 100% means same as DMSO wells.
Test [9] can be described thus: modulators of CIT2-GFP expression in yeast, primary screen, S. cerevisiae, GFP fusion, multiplex flow cytometry (AID 1870;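 active = percent response above a set limit, the screen-wide mean plus 3 SD, cut at about 130% in these data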;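 note: barcoded CIT2-GFP strain pooled with four other GFP strains with rapamycin as positive control; median GFP fluorescence per well over plate mean of DMSO wells so 100% = DMSO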). The note with it: 3 h, at 10 µM, stronger effect = higher value.
Test [10] in a line: modulators of LAP4-GFP expression in yeast, primary screen, S. cerevisiae, multiplex flow cytometry (AID 1873;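 active = GFP signal, as percent of the solvent control, above the screen mean plus 3 SD, about 149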). The note with it: 3 h, at 10 µM, stronger effect = higher value.
Test [11] is described as follows: modulators of AGP1-GFP expression in yeast TOR pathway, primary screen, cell-based, multiplex flow cytometry, S. cerevisiae (AID 1887;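 active = GFP signal above the screen-wide mean plus 3 SD, that is over about 124.5% of the solvent control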;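 note: AGP1-GFP fusion strain of S. cerevisiae within a five-strain barcoded multiplex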). To be noted: 3 h, at 10 µM, stronger effect = higher value.
Test [12] can be described thus: RPL19A-GFP modulators, yeast TOR pathway, confirmation, cell-based, S. cerevisiae, flow cytometry, cherry picks, mother/daughter gates (AID 2270). The note with it: S. cerevisiae RPL19A-GFP strain, 3 h, at 10 µM, stronger effect = lower value, 100 = same GFP as DMSO wells.
Test [13] in a line: LAP4-GFP expression modulators in yeast, confirmation, cell-based, cherry picks, flow cytometry, mother/daughter gates (AID 2271;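 active = GFP response above 150% of the DMSO control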;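 note: ratio of sample to DMSO plate mean so 100% equals DMSO level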). To be noted: S. cerevisiae LAP4-GFP strain, 3 h, at 10 µM, stronger effect = higher value, 100 means same as DMSO control.
Test [14] in a line: modulators of MEP2-GFP levels in yeast, confirmation, S. cerevisiae, flow cytometry GFP, cherry picks (AID 2272;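 active = GFP response above 150% of the DMSO control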;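 note: ratio of well signal to plate DMSO mean so 100% equals DMSO level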). The note with it: S. cerevisiae MEP2-GFP strain, 3 h, at 10 µM, stronger effect = higher value.
Test [15] is described as follows: modulators of CIT2-GFP expression in yeast, confirmation, S. cerevisiae, GFP fusion, cherry picks, mother/daughter gates (AID 2274;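 active = GFP response above 150% of the DMSO level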). The note with it: S. cerevisiae CIT2-GFP strain, flow cytometry, 3 h, at 10 µM, stronger effect = higher value.
Test [16] in a line: inhibitors of CD8+ T cell-vesicle binding, pilot screen, LFA-1/ICAM-1 modulator project, MLPCN validation set, flow cytometry (AID 2523;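 active = response below a set limit, under 55% cells CD8-positive and vesicle-bound, and CD8 cells' 90th-percentile brightness under 279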;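 for vesicle binding response: mean PE anti-B7-1 fluorescence of CD8+ cells relative to row control; 100% = QL9-loaded vesicles with DMSO vehicle in the same plate row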). The note with it: 2C mouse CD8+ T cells, at 7 µM, stronger effect = lower value; double positive events: measured here: CD8+/vesicle+ event percentage.
Setting [17] is: measured here: daughter cell gate.
Setting [18] is: measured here: mother cell gate.
[19] abbreviates: measured here: daughter cell gate response.
Setting [20] is: measured here: mother cell gate response.

Chain of Guanine nucleotide-binding protein G(o) subunit alpha (Homo sapiens) (P09471 whole entry, looked up): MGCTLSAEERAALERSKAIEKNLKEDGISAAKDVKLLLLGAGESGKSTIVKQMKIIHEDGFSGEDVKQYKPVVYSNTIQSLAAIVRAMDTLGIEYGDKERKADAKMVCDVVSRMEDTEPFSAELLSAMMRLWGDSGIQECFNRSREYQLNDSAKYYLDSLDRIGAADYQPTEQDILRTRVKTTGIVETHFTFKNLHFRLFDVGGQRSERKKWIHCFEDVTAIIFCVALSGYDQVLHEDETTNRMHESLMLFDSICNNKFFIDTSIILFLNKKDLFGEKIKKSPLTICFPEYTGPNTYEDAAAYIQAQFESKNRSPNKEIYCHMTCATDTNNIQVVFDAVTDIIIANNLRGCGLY
Chain of Guanine nucleotide-binding protein G(o) subunit alpha (Homo sapiens) + Regulator of G-protein signaling 19 (Homo sapiens) (P09471 whole entry, looked up): as above
Chain of Guanine nucleotide-binding protein G(o) subunit alpha (Homo sapiens) + Regulator of G-protein signaling 19 (Homo sapiens) (P49795 whole entry, looked up): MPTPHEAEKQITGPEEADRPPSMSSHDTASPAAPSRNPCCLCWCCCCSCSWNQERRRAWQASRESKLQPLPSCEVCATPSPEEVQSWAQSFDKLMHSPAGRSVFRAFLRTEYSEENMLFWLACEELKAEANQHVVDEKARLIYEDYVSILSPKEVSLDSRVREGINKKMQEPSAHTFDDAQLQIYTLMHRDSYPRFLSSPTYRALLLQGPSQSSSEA
Chain of Regulator of G-protein signaling 16 (Homo sapiens) + Guanine nucleotide-binding protein G(o) subunit alpha (Homo sapiens) (O15492 whole entry, looked up): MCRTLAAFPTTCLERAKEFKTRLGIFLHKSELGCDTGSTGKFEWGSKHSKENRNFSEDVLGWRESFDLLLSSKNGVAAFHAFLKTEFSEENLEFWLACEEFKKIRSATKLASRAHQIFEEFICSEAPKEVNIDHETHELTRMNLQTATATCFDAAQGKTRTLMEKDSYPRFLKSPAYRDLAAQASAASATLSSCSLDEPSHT
Chain of Regulator of G-protein signaling 16 (Homo sapiens) + Guanine nucleotide-binding protein G(o) subunit alpha (Homo sapiens) (P09471 whole entry, looked up): as the sequence (P09471 whole entry, looked up) above

`CCCOc1ccc(Cc2c(Cl)nc(SC)nc2NC)cc1`: the inhibition in [1] was -0.2% (inactive). Moreover, the binding response (% of control) is 102% (inactive) in test [2] and 101% (inactive) in [5]. In addition, the figures for the response (percent of control binding) in test [3] and in test [6] were 94.9% (inactive) and 67.1% (inactive), respectively. Moreover, the response (% of control binding) in test [4] is 99.9% (inactive).
Take `O=C(NC1CCCCC1)N1CCc2[nH]c3ccccc3c2C1`: in test [7], the percent of DMSO control GFP was 89.3% (inactive). The GFP response vs DMSO in test [8] was 147% (active); in test [10], 83.6% (inactive); in test [12], 98.8% (inactive); in test [12] (setting [17]), 98.1%; in [12] (setting [18]), 98.5%; in [14], 100% (inactive). Besides, the percent response of DMSO control in test [9] was 119% (inactive). In addition, the GFP response, % of DMSO in test [11] was 93.1% (inactive); in [15], 107% (inactive); in test [15] (setting [17]), 105%; in [15] (setting [18]), 107%. Also, the GFP response relative to DMSO in test [13] is 97.9% (inactive); in [13] (setting [19]), 97.6%; in [13] (setting [20]), 98.3%. For the same compound, in [16], the double positive events was 61.4%. Besides, the vesicle binding response in [16] was 212% (inactive).
Consider `N=c1nc(N2CCCCC2)cc(N)n1O`, for which the percent of DMSO control GFP in test [7] was 90.9% (inactive). In addition, the GFP response vs DMSO in test [8] was 143% (active); in test [10], 86.4% (inactive); in [12], 97.4% (inactive); in test [12] (setting [17]), 97.4%; in [12] (setting [18]), 97.4%; in test [14], 98.3% (inactive). Moreover, the percent response of DMSO control in test [9] was 107% (inactive). The GFP response, % of DMSO in test [11] is 90.1% (inactive); in [15] it was 99.7% (inactive); in test [15] (setting [17]), 103%; in [15] (setting [18]), 99.7%. Besides, the GFP response relative to DMSO in [13] is 101% (inactive); in test [13] (setting [19]) it was 101%; in test [13] (setting [20]) it was 99.3%. Also, the double positive events in test [16] was 59.7%. Besides, in test [16], the vesicle binding response was 117% (inactive).
Take `CC(=O)Nc1ccc(S(=O)(=O)c2ccc(N)cc2)cc1`: the percent of DMSO control GFP in [7] was 97.9% (inactive). In addition, the GFP response vs DMSO in test [8] was 126% (inactive); in test [10], 77.6% (inactive); in [12], 103% (inactive); in test [12] (setting [17]) it was 101%; in test [12] (setting [18]), 104%; in [14], 102% (inactive). In addition, in [9], the percent response of DMSO control is 136% (active). Besides, the GFP response, % of DMSO was 85.4% (inactive) in [11], 102% (inactive) in [15], 101% in [15] (setting [17]) and 102% in test [15] (setting [18]). The GFP response relative to DMSO in test [13] is 105% (inactive); in [13] (setting [19]), 103%; in [13] (setting [20]), 106%. The same compound showed a double positive events in test [16] of 62.6%. Besides, the vesicle binding response in [16] is 203% (inactive).
As for `O=C(Nc1ccccc1)OCc1cc(-c2ccc(Cl)cc2)on1`, the inhibition in [1] is 2.5% (inactive). For the same compound, the binding response (% of control) was 107% (inactive) in [2] and 93.7% (inactive) in test [5]. Moreover, the response (percent of control binding) in test [3] is 88.4% (inactive); in [6], 55.4% (inactive). The response (% of control binding) in test [4] was 107% (inactive).
Consider `C1COC(NC(C2CC2)C2CC2)=N1`, for which the percent of DMSO control GFP in [7] is 89.3% (inactive). Besides, the GFP response vs DMSO in test [8] is 148% (active); in [10] it was 85.3% (inactive); in [12], 96% (inactive); in test [12] (setting [17]), 97.1%; in test [12] (setting [18]), 97.6%; in test [14], 96.2% (inactive). Also, in [9], the percent response of DMSO control is 110% (inactive). In addition, the GFP response, % of DMSO was 94.5% (inactive) in test [11], 98.3% (inactive) in test [15], 101% in test [15] (setting [17]) and 97.3% in test [15] (setting [18]). For the same compound, the values for the GFP response relative to DMSO in test [13], in test [13] (setting [19]) and in test [13] (setting [20]) were 95.4% (inactive), 96% and 95.1%, respectively. The compound also registered a double positive events in [16] of 64.4%. For the same compound, the vesicle binding response in test [16] is 227% (inactive).
